Screening data as filed in PubChem.
Shown is part of a subset that was picked to be rich in hits.
HIV RNase H inh-1 = blocks HIV-1 RNase H cleavage of RNA/DNA duplex | P04585 | RT-RNase H RNA/DNA duplex cleavage, fluorescence | inhibition, % at 10 µM | 1.9% of 65,000 active | AID 565; in the data active means inhibition above about 50%
RmlCD inh mix = RmlC/RmlD inhibition, mixture screen; RmlC/RmlD coupled enzyme inhibition, 384-well mixture HTS; inhibition, % at 5.5 µM; 0.39% of 110,000 active; in the data active means inhibition above about 30%, passing the limit was not always enough; inconclusive means no clear call, values can overlap the other calls
HIV RNase H inh-2 = confirmation of HIV-1 reverse transcriptase RNase H inhibitors. shares compounds with HIV RNase H inh-1. AID 651. 39% of 1,000 active. inhibition, % at 10 µM. Recombinant RT RNase H, fluorescent RNA/DNA duplex cleavage; in the data active means inhibition above about 48%; inconclusive means no clear call, values can overlap the other calls
* hit, by the source's call; ? = inconclusive; . = no result shown.

SMILES	HIV RNase H inh-1	RmlCD inh mix	HIV RNase H inh-2
COc1ccccc1N=c1oc2cc(O)ccc2cc1C(=O)NCC1CCCO1 (configuration not stated)	-4	21	.
CC1CN(S(=O)(=O)c2cccc(-c3cn4cccnc4n3)c2)CC(C)O1 (configuration not stated)	0	.	.
COC(=O)Cc1c(C)c2cc(Cl)c(OC(=O)c3ccco3)cc2oc1=O	-16	.	.
Cc1cc(Nc2nc3ccccc3nc2Cl)n(-c2ccccc2)n1	.	162	.
Cn1c(=O)[nH]c(=O)c2c1nc(N1CCCCC1)n2CCSc1ncccn1	-8	.	.
CCc1ccc(C2C(C#N)=C(N)SC(N)=C2C#N)cc1	70*	1	18
CCOC(=O)c1ccc(N2C(=O)CC(N(C)CCc3ccc(OC)c(OC)c3)C2=O)cc1 (configuration not stated)	10	4	.
CCCN1CCC(=O)N(CCSc2ccc(C)cc2)CC1	.	-11	.
CC(C)CC(=O)Nc1nc(=S)ss1	.	2	.
Cc1ccccc1C(C(=O)NCc1ccccc1)N(Cc1ccco1)C(=O)c1ccccn1 (configuration not stated)	.	2	.
COc1cc(/C=C2/C(=N)N3C=CSC3=NC2=O)ccc1OCCCOc1ccccc1C	.	13	.
COc1cc(C(c2nnnn2C2CCCC2)N2CCc3ccccc3C2)ccc1O (configuration not stated)	51*	-7	22
N#CCCN1CCN(C(=S)c2ccc(-c3ccc(Cl)cc3)o2)CC1	56*	40	13
CC(C)(O)C#Cc1ccc(C(=O)NCc2cccs2)s1	65*	8	38
COc1ccc(-c2nn3c(COc4ccccc4)nnc3s2)cc1OC	68*	-5	11
CCOC(=O)c1c(N)sc2c1CCCC2	85*	1	-1
COc1ccc(OC)c(/C(O)=C/C(=O)C(=O)Nc2cc(C)ccc2OC)c1	.	-5	.
N#Cc1cc2c(nc1SCC(=O)Nc1sc3c(c1C#N)CCC3)CCCCC2	66*	-9	23
CCCCCSc1nc2c(c(=O)[nH]c(=O)n2C)n1C	-29	-2	.
N#C/C(=C\N1CCN(Cc2ccc3c(c2)OCO3)CC1)c1nc2ccccc2s1	8	7	.
COc1ccc(N(CC(O)CN2C(=O)NC(C)(C)C2=O)S(=O)(=O)c2ccc(C)cc2)cc1 (configuration not stated)	.	-13	.
Cc1nc2ccccc2cc1C(=O)O	.	10	.
Cc1cccc(Nc2n[nH]c(=S)s2)c1C	77*	8	85*
C/C=C/Cn1c(Br)nc2c1c(=O)[nH]c(=O)n2C	-8	-10	.
CCOc1ccccc1-c1nc(-c2ccc(NC(=O)Cc3ccc(OC)cc3)cc2)no1	64*	-94	?
SMILES	HIV RNase H inh-1	RmlCD inh mix	HIV RNase H inh-2
Cc1cccc(C)c1NC(=O)CCCSc1nnnn1C	-1	-22	.
O=S(=O)(c1ccc(S(=O)(=O)N2CCN(C/C=C/c3ccccc3)CC2)cc1)N1CCCC1	59*	-9	56*
Cc1cccn2c(=O)c3cc(C(N)=S)c(=N)n(CCCOC(C)C)c3nc12	69*	20	9
CCc1ccc(Cn2nnc(C(=O)Nc3cccc(C)c3)c2N)cc1	-2	?	.
O=C(CSc1ccc2nnc(-c3ccccn3)n2n1)Nc1ccc2c(c1)OCCO2	-5	9	.
O=C(Nc1cccc(-c2csc(Nc3ccc(Cl)cc3)n2)c1)c1cccc(C(F)(F)F)c1	.	-12	.
CC1CC(C)CN(S(=O)(=O)c2ccc(C(=O)Nc3nnc(-c4cccs4)o3)cc2)C1 (configuration not stated)	74*	.	?
COC(=O)c1c(-c2cccnc2)csc1NC(=O)c1cc(C)on1	86*	-8	?
O=C1C2ON(c3ccccc3)C(c3cccnc3)C2C(=O)N1c1ccccc1 (configuration not stated)	3	6	.
O=C(Nc1ccc2c(c1)CCC2)c1cccc(S(=O)(=O)N2CCN(c3ccccc3)CC2)c1	.	2	.
CC1CC(C)(C)NC(=O)O1 (configuration not stated)	-6	5	.
CC(C)(C)c1ccc(S(=O)(=O)n2c(CN3CCOCC3)nc3ccccc32)cc1	-16	-32	.
O=C(Nc1ccc2c(c1)OCO2)c1cccc(Cl)c1	-8	-4	.
CCn1c(CNC(=O)c2ccc(OC)cc2)nnc1SCC(=O)c1ccccc1	4	-9	.
CC1=C(C(=O)OCc2ccccc2)C(c2ccc(Cl)cc2Cl)NC(=O)N1CCCCCC(=O)O (configuration not stated)	.	-10	.
CNC(=O)c1sccc1SCc1c(Cl)cccc1Cl	.	-10	.
CCOc1cc(C2C(C#N)=C(N)SC(N)=C2C#N)ccc1OCCN1CCOCC1	87*	-4	85*
Cc1cc(NC(=O)c2cccc(S(=O)(=O)N3CCCCCC3)c2)no1	.	8	.
O=C(Cn1nnc(-c2ccccc2-n2cnnn2)n1)N1CCCCC1	2	-10	.
NC(=O)c1c(N)sc2c1CCCCC2	73*	5	-1
Cc1ccc(C)n1-c1sc2c(c1C#N)CCCC2	.	27	.
CCc1cc2c(NCCO)ncnc2s1	2	-4	.
CCCCC[C@H](O)/C=C/[C@H]1C=CC(=O)[C@@H]1C/C=C\CCCC(=O)O	77*	57	67*
O=C(CCCn1c(SCC(=O)c2ccc(O)c(O)c2)nc2ccccc2c1=O)NCC1CCCO1 (configuration not stated)	95*	-8	71*
Cc1cccc(C(=O)OCC(=O)Nc2ccc(N3CCCCC3)cc2)c1O	88*	-14	53*
SMILES	HIV RNase H inh-1	RmlCD inh mix	HIV RNase H inh-2
COc1ccc(OCC(O)Cn2c(Nc3ccccc3)nc3c2c(=O)n(C)c(=O)n3C)cc1 (configuration not stated)	20	-16	.
CCn1c(=S)sc2nc(C)sc21	84*	4	46
COC(=O)c1ccc(Cn2cnc3c(sc4nc(N5CCOCC5)c5c(c43)CCCC5)c2=O)o1	64*	-15	?
O=C(CSc1nc2sc3c(c2c(=O)n1-c1ccccc1)CCCC3)NCc1ccco1	62*	.	53*
N#Cc1c(-c2cccnc2)c2c([nH]c1=S)CCCC2	90*	-14	69*
COc1ccccc1-n1cnc2cc(NCc3ccccn3)ccc21	.	6	.
c1coc(-c2nnc3sc(C4CCCCC4)nn23)c1	75*	-6	?
O=C1CC(c2ccco2)Cc2nc(Nc3nc(-c4ccccc4)c4ccccc4n3)ncc21 (configuration not stated)	73*	.	66*
O=[N+]([O-])c1ccc(-c2ccc(C=Nc3cccc4ccccc34)o2)cc1	.	2	.
O=C(Nc1ccc(Cl)cn1)C1CCCN1S(=O)(=O)c1cccc2ccccc12 (configuration not stated)	.	-13	.
CC(C)C(=O)N1CCC(CN=Cc2c(O)n(C3CCCCC3)c(=O)n(C3CCCCC3)c2=O)CC1	-2	-23	.
COC(=O)C1Sc2[nH]c(=O)sc2C2c3ccccc3OC(=O)C12 (configuration not stated)	-1	-12	.
COc1ccc(-n2c(Cc3cccn3C)nnc2SCC(=O)N2CCC(C)CC2)cc1	-3	?	.
CC(NC(=O)CNC(=O)OCc1ccccc1)C(=O)N1CC(O)CC1C(=O)OCc1ccccc1 (configuration not stated)	66*	1	39
CCOCCCNC(=O)c1ccc(NC(C)=O)cc1	.	-10	.
CCSc1nnc(C(N)Cc2ccccc2)o1 (configuration not stated)	.	-1	.
